# In PubChem BioAssay (EPA / NIEHS):
# Calls of active or inactive are those of the source. Rule for the calls: active = hit-call score of the fitted dose curve at least 0.9, where 1 is the maximum; inactive = score below 0.9.
# Read-out: Peroxisomal acyl-coenzyme A oxidase 1 (ACOX1) gene, ACOX1 (gene 51)
# Test: LTEA_HepaRG_ACOX1: Life Technologies and Expression Analysis (LTEA) Assay for Peroxisomal acyl-coenzyme A oxidase 1 (ACOX1) gene using HepaRG (AID 2283467)
# Conditions: mRNA level, 48 h; actives raise or lower the signal
# Protocol: LTEA_HepaRG is a cell based, multiplexed-readout assay that uses HepaRG, a human liver cell line, with measurements taken at 48 hours after chemical dosing on a 96-well plate.LTEA_HepaRG_ACOX1 is one of 102 assay component(s) measured in the LTEA HepaRG cell culture assay. It is a marker of Steatosis.Data from the assay component LTEA_HepaRG_ACOX1 was analyzed into 1 endpoint. This assay endpoint, LTEA_HepaRG_ACOX1, was analyzed with bidirectional fitting relative to DMSO as the negative control and baseline of activity. Using a type of inducible reporter, measures of mRNA induction for gain or loss-of-signal activity can be used to understand regulation of transcription factor activity. To generalize the intended target to other relatable targets, this assay endpoint is annotated to the oxidase intended target family, where the subfamily is steatosis.
# A total of 1060 chemcials from the ToxCast library were tested in eight-point concentration-response experiments. Cell culture and cytotoxicity assays were conducted at Thermo Fisher Scientific's Custom Services facility (Madison, WI). A single lot of human HepaRG cells (Thermo Fisher Scientific, Frederick, MD) was used for the cell culture experiments. 96-well format collagen type I coated plates of human HepaRG cells were prepared using established methods. Briefly, cryopreserved HepaRG cells were thawed, plated at a density of approximately 100,000 cells/well in HepaRG Thaw, Plate, and General Purpose media (HPRG770, Thermo Fisher Scientific), and incubated for 48 hours. 0.5% DMSO was selected as vehicle control to balance the requisite need of DMSO in HepaRG cultures to maintain differentiation (for example, baseline metabolism, proportions of hepatocytes vs. cholangiocytes), while enabling further hepatic receptor pathway activation (for example, PXR and CAR) in response to chemical exposure. 48 hours after plating, the culture medium was replaced with HepaRG Serum-Free Incudtion Media. Cells were exposed to each test chemical in duplicate and maintained in CO2 incubators for another 48 hours. Chemical plates were thawed to room temperature and 200x concentrations of treatment groups were prepared. 8-point conentration-reponse curves were made with the highest exposure at 100 uM, followed by half-log dilutions, all in 0.5% DMSO. Each test plate contained variouse controls, induction positive controls (1mM phenobarbital), cytotoxicity positive controls ([…] aflatoxin B1), vehicle controls (0.5% DMSO), and total lysis controls (0.5% DMSO). Cell morphology images were taken using an Essen IncuCyte FLR automated microscope, with six 96-well plates imaged in about 24 minutes. Images were captured and exported and JPEG files. Spent culture media was transfered to black-well plates for the LDH assay, and remaining media was sorted at -80 C for later use. Cells were treated with RLT buffer and frozen until shipped for gene expression analysis. Total RNA was isolated from the cell suspension in 75 uL of Buffer RLT (Qiagen, Germantown, MD 20874) by Quintiles/Expression Analysis (Durham, NC) using a custom isolation procedure. Total RNA from each plate well was transferred to a preamplification plate. Fluidigm's 96.96 Dynamic ArrayTM (Fluidigm, Amsterdam, the Netherlands) technology was used for gene expression analyses by quantitative reverse transcription polymerase chain reaction (qRT-PCR, performed by Quintiles/Expression Analysis, Durham, NC)89. Standard TaqManTM Assays (Applied Biosystems/ThermoFisher Scientific, Foster City, CA) were used to assess the expression of 93 genes selected based on their selectivity and sensitivity to important hepatic receptors known to be modulated by environmental chemicals; importance in human hepatocyte functionality; and hepatotoxicity. […]
Structure (SMILES),outcome,AC50
OCC(O)CO,inactive,–
O=C1OC(c2ccc(O)cc2)(c2ccc(O)cc2)c2ccccc21,–,50 µM (active)
O=C(N[C@@H](c1ccccc1)[C@@H]1CCCCN1)c1cccc(C(F)(F)F)c1Cl,–,74.2 µM (active)
COC(=O)CCC(=O)OC,inactive,–
O=C1CCCCC1,inactive,–
CC1(C)C(=O)NC(=O)N1CO,inactive,–
CSc1ccc(Oc2ccc(S(N)(=O)=O)cc2CN(C)C)cc1C,inactive,–
CCCCC(CC)CO (stereo not given),inactive,–
S=c1[nH]c2ccccc2s1,inactive,–
CC(=O)CC(c1ccccc1)c1c(O)c2ccccc2oc1=O (stereo not given),inactive,–
CS(=O)(=O)c1ccc([C@@H](C[C@H]2CCC(=O)C2)C(=O)Nc2cnccn2)cc1Cl,inactive,–
CCCC[C@H]1CN(CC2CCOCC2)C(=O)OC12CCN(C1(C)CCN(C(=O)c3c(C)ncnc3C)CC1)CC2,inactive,–
Nc1nc(=S)c2[nH]cnc2[nH]1,–,12.2 µM (active)
Cc1occc(=O)c1O,inactive,–
C#CC(O)C(CC)CCCC (stereo not given),inactive,–
CC(=O)O,inactive,–
O=Cc1ccccc1C=O,inactive,–
CN(C)C(=O)NC1(c2ccccc2)CCN(CC[C@@]2(c3ccc(F)c(F)c3)CN(C(=O)c3ccccc3)CCO2)CC1,inactive,–
O=C(NS(=O)(=O)/C=C/c1cccs1)c1ccc(F)cc1Br,inactive,–
CC1=C(C)S(=O)(=O)CCS1(=O)=O,inactive,–

Structure (SMILES),outcome,AC50
CC(C)COC(=O)CCCCC(=O)OCC(C)C,inactive,–
CCCCCCCCCCCCCCCCO,inactive,–
C=CCCCCCCCCCCCC,inactive,–
N[C@@H](Cc1c[nH]c2ccccc12)C(=O)O,inactive,–
CCc1nc(N)nc(N)c1-c1ccc(Cl)cc1,–,18.6 µM (active)
CC(C)NCC(O)c1ccc(O)c(O)c1 (stereo not given),–,0.224 µM (active)
CC(C)(C)c1ccccc1,inactive,–
O=NO,inactive,–
NC=O,inactive,–
NC(=Nc1ccccc1)Nc1ccccc1,inactive,–
O=C1c2c(O)cccc2Cc2cccc(O)c21,inactive,–
Cc1cc(Cc2ccc(N)c(C)c2)ccc1N,inactive,–
Oc1ccc(O)cc1,inactive,–
CC(C)OC(=O)C(C)(C)Oc1ccc(C(=O)c2ccc(Cl)cc2)cc1,inactive,–
c1ccc2occc2c1,inactive,–
Cc1ccc(C(C)(C)C)c(O)c1,inactive,–
O=C1O[C@H]([C@H](O)CO)C(O)=C1O,inactive,–
CC(C)(O)c1ccc(CNC(=O)c2cccnc2Oc2ccc(F)cc2)cc1,inactive,–
C=CCc1ccc(OC)c(OC)c1,inactive,–
CCN(CC)CCOc1ccc(C(=C(Cl)c2ccccc2)c2ccccc2)cc1,–,13.3 µM (active)
